Screening results: PubChem, The Scripps Research Institute Molecular Screening Center
GPR151 activ = human GPR151 activation | PathHunter beta-arrestin GPR151 cells, luminescence | 650,000 compounds, 1% hits | activation, % at 11.2 µM; in the data active means activation above about 4.9%
Target sequence (Q8TDV0 whole entry, looked up): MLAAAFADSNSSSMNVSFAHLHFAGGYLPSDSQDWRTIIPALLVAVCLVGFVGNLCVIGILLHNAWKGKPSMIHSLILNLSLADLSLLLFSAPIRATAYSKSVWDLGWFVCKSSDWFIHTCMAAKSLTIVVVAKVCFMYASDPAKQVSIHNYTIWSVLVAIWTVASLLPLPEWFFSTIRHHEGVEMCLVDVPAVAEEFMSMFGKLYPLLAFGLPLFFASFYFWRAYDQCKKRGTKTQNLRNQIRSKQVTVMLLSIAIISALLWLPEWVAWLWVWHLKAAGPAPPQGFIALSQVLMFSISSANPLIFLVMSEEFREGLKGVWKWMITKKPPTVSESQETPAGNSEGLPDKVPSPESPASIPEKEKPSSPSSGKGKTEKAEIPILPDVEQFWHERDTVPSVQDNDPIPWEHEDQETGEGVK
TEAD-YAP inh = TEAD-YAP interaction inhibition; HEK-TIYL cells, TEAD-Gal4/YAP UAS-luciferase luminescence; inhibition, % at 9.12 µM; 640,000 compounds, 1.4% hits; AID 1259422; in the data active means inhibition above about 32%
FBW7 act = human FBW7 E3 ligase activation, primary screen; Q969H0; AlphaScreen FBW7–phospho-cyclin E peptide binding, activator screen; normalized activity (activation), % at 26.1 µM; 650,000 compounds, 0.13% hits; AID 1259310; in the data active means normalized activity above about 1.9%;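 further: purified mutant Fbw7 with reduced substrate affinity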
MITF primary = inhibitors of human MITF; O75030; AlphaScreen MITF homodimerization, bead proximity signal; inhibition, % at 2.6 µM; 650,000 compounds, 0.91% hits; AID 1259374; in the data active means inhibition above about 50%
Each line names hits and unclear results; the compound was inactive in the other large screens; ! = repeats disagree. Hits are enriched below; roughly 3.5% of the tested compounds scored in any of these assays.

CC(C)(C)c1ccc(C(=O)NCCOc2ccccc2F)cc1	TEAD-YAP inh 59
O=[N+]([O-])c1ccccc1CN1CCSCC1	none
CC(C)OCc1cc(CN2CCOCC2)c(O)c2ncccc12	MITF primary 94
N#Cc1cc2cc3c(cc2nc1SCC(=O)Nc1ccc(F)cc1)OCO3	none
Cc1nc(N2CCC(C)CC2)[nH]c(=O)c1[N+](=O)[O-]	none
Oc1ccccc1/C=N\Nc1nc2ccccc2o1	TEAD-YAP inh 52
CCOc1cccc(C(=O)Nc2ccc3c(c2)OCCO3)c1	TEAD-YAP inh 57.7
Cc1ccccc1CN1CCN(C(=O)C(c2ccccc2)c2ccccc2)CC1	none
COC(=O)COc1ccc(/C=C2\C(=O)C(C(=O)OC)=C(C)N2c2ccc(F)cc2)cc1	none
COc1ccc2[nH]c(=O)c(CN(Cc3cccnc3)C(=O)Nc3ccccc3)cc2c1	none
CC(=O)Oc1ccc(C(=O)O/N=C(\N)c2ccccn2)cc1	TEAD-YAP inh 50
O=C(c1ccc2c(c1)OCO2)N1CCCCCC1	none
CC(C)C(=O)Nc1ccc(NC(=O)Cc2ccccc2)cc1	none
COCCn1c(-c2ccc(F)cc2)nc2c(c(=O)c3ccccc3n2C)c1=O	none
CCN(CC)C(=O)C1CCCN(c2nc(Nc3cc(OC)c(OC)c(OC)c3)c3ncn(C(C)C)c3n2)C1 (stereo unspecified)	TEAD-YAP inh 34
CCOC(=O)N1CCN(c2cc(NC(C)C)c3c4c(onc24)-c2ccccc2C3=O)CC1	MITF primary 71
OCc1ccccc1-c1cnc2ccc(NCc3cccs3)nn12	none
O=C(Cc1ccccc1)Nc1cccc(C(=O)OCC(=O)c2ccc([N+](=O)[O-])cc2)c1	none
N#Cc1c(Cl)nsc1N/N=C/c1ccccc1	TEAD-YAP inh 41
N#Cc1c(-c2ccc(F)cc2)cc(-c2ccccc2)nc1SCc1ccc(Cl)cc1	none
CC(C)N(CCNc1nc(Nc2ccc(N3CCOCC3)cc2)nc2c1ncn2-c1ccsc1)C(C)C	TEAD-YAP inh 38.9
CCNC(=O)Cc1cccc2ccccc12	none
CC1CCCN(S(=O)(=O)c2ccc(NC(=O)/C=C/c3ccco3)cc2)C1 (stereo unspecified)	TEAD-YAP inh 41
COC(=O)C/C=N/N=C1/NC(=O)/C(=C/C(=O)O)S1	MITF primary 57
CC1=NN(c2ccccc2)C(=O)/C1=C/c1ccc(N2CCCC2)o1	TEAD-YAP inh 66
CCN1CCN(C(c2ccccc2)c2nnnn2C2CCCCC2)CC1 (stereo unspecified)	TEAD-YAP inh 39
COc1cc(OC)cc(C(=O)N2N=C(C)CC2(O)C(F)(F)F)c1 (stereo unspecified)	TEAD-YAP inh 50
CCOc1ccc(/C=C2\SC(=S)N(CCC(=O)O)C2=O)cc1	none
NC(=O)CN1N=C(c2ccccc2)Cn2c(cc3sccc32)C1=O	none
O=C(O)c1ccccc1-c1ccccc1C(=O)Nc1ccccn1	none
O=C1C2C3CCC(O3)C2C(=O)N1c1cccc([N+](=O)[O-])c1 (stereo unspecified)	none
CC(NCCc1ccc(O)cc1)C(O)c1ccc(O)cc1 (stereo unspecified)	none
CS(=O)(=O)Nc1cccc(-c2cnn3c(N4CCOCC4)ccnc23)c1	FBW7 act 2.0
Nc1ccc(C(=O)Nc2nc3cc4sc(NC(=O)c5ccc(N)cc5)nc4cc3s2)cc1	FBW7 act 6.7
COc1cccc(/C=C2\SC(=Nc3ccc(O)cc3)NC2=O)c1OC	TEAD-YAP inh 46.1
CC(=O)CCc1ccc(OCCCCN2CCN(C)CC2)cc1	none
COCCN1CCN(Cc2nc(-c3ccccn3)no2)CC1	none
CNc1nc(-c2ccc3c(c2)CC(C)N3S(C)(=O)=O)cs1 (stereo unspecified)	TEAD-YAP inh 44.3
CC(C)(C)C1CCc2c(sc3nc(CCC(=O)N4CCN(c5ccccn5)CC4)[nH]c(=O)c23)C1 (stereo unspecified)	TEAD-YAP inh 77.8
Cc1ccc(NC(=O)C2CCC(CNc3c(N4CCCC4)c(=O)c3=O)CC2)cc1F (stereo unspecified)	none
O=C(c1cnn2c1NC(c1ccco1)CC2C(F)(F)F)N1CCN(Cc2ccccc2)CC1 (stereo unspecified)	TEAD-YAP inh 45
O=C(N/N=C/c1cc(Cl)ccc1O)c1cccs1	TEAD-YAP inh 55.4
CCOC(=O)c1[nH]ncc1CN1CCN(Cc2ccc(OC)cc2F)C(CCO)C1 (stereo unspecified)	none
O=C1Nc2ccccc2/C1=N\N=C1/SCC(=O)N1c1ccc(O)cc1	TEAD-YAP inh 50
COc1ccc(CCNc2ncnc3sccc23)cc1	TEAD-YAP inh 49
C[C@@H]1CC[C@H]2[C@@H](C)C(O)O[C@@H]3OC4(C)CC[C@@H]1[C@]32OO4 (stereo partly specified)	TEAD-YAP inh 88.3
